# Screens as filed in PubChem BioAssay.
# FBW7 activator: human FBW7 E3 ligase activation, primary screen; normalized activity (activation), % at 26.1 µM; AID 1259310; AlphaScreen FBW7–phospho-cyclin E peptide binding, activator screen; Q969H0; hit rate 0.13% among 650,000; in the data active = normalized activity above about 1.9%;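 note: purified mutant Fbw7 with reduced substrate affinity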
# MITF inh: blocks human microphthalmia-associated transcription factor; O75030; AlphaScreen MITF homodimerization, bead proximity signal; inhibition, % at 2.6 µM; hit rate 0.91% among 650,000; in the data active = inhibition above about 50%;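 note: 0% = vehicle wells with protein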
# GPR151 ag: activators of human GPR151; PathHunter beta-arrestin GPR151 cells, luminescence; Q8TDV0; activation, % at 11.2 µM; AID 1508602; hit rate 1% among 650,000; in the data active = activation above about 4.9%;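 note: 0% = median of compound wells and 100% = cells with positive control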
# Target sequence (Q8TDV0 whole entry, looked up): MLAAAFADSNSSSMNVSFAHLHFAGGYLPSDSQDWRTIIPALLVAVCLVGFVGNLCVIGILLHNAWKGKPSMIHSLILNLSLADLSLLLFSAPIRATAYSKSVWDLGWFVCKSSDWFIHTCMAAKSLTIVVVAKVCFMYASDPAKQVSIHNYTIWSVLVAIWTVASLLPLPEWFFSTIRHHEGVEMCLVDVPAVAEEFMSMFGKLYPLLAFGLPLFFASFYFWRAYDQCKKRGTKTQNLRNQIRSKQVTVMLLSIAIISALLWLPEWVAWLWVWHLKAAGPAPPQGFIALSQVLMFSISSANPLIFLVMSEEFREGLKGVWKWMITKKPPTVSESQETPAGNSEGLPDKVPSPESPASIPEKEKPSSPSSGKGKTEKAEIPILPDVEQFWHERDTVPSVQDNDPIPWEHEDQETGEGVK
# TEAD-YAP inh: TEAD-YAP interaction inhibition; AID 1259422; inhibition, % at 9.12 µM; HEK-TIYL cells, TEAD-Gal4/YAP UAS-luciferase luminescence; hit rate 1.4% among 640,000; in the data active = inhibition above about 32%;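 note: 0% = median of test compound wells and 100% = reference inhibitor wells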
# Starred values were filed as active, the others as inactive; ! = not active in a repeat. Sampled rows, rich in hits. Any-hit rate of the full collection: about 3.5%.
SMILES,FBW7 activator,MITF inh,GPR151 ag,TEAD-YAP inh
O=c1c2ccccc2c(-c2ccc(Br)cc2)nn1-c1ccccc1,0,6,-1,10
O=S(=O)(Cc1ccccc1)NCC1CCCN(Cc2cc3ccccc3o2)C1 (centres undefined),0,10,1,4
O=C(CNC(=O)C(c1ccccc1)c1ccccc1)N/N=C/c1ccc(C(=O)O)cc1,0,13,0,11
O=S(=O)(NCc1cn2ccsc2n1)c1ccc(Oc2ccccc2)cc1,0,-8,0,35*
Cc1cccc(Nc2nnc(SCC#N)s2)c1,0,2,-1,1
CCCc1ccc(-c2ccc(OC(=O)c3ccccc3Cl)cc2)nc1,0,-2,-2,70*
CC(NC(=O)C1CCCN1c1nnc(N2CCCC2=O)s1)C12CC3CC(CC(C3)C1)C2 (centres undefined),0,4,0,3
COc1ccnc(CN2CCCC(c3nc(C)ncc3-c3ccncc3)C2)c1OC (centres undefined),0,-3,2,4
CC1CCC(NC(=O)CN2CCN(Cc3cccc(Cl)c3)C2=O)CC1 (centres undefined),0,-5,1,-15
CC(NC(=O)c1cnc2ccccn12)c1ccc(F)cc1 (centres undefined),2.8*,24,0,11
CC(=O)c1ccc(-c2nc(-c3cccc(NS(C)(=O)=O)c3)cnc2N)cc1,0,2,0,-4
COc1cc(/C=N/NC(=O)c2c(C)nc3ccc(Cl)cn23)cc(OC)c1OC,16*,-77,0,-2
O=C1CCCN1CCCNc1nc(NC2CCN(Cc3ccccc3)CC2)nc2c1ncn2CCN1CCCC1=O,0,-2,1,2
O=C1N/C(=C\c2ccc(OCc3ccc(F)cc3)cc2)C(=O)N1Cc1ccc(Cl)cc1,0,-4,5,-3
COc1ccc(NC(=O)C2(C)CC3c4ccccc4C2c2ccccc23)cc1 (centres undefined),1.9*,8,1,0
O=C(Cc1ccc(Cl)cc1)Nc1ccc(C(=O)N2CCCCC2)cc1,0,1,1,-22
CCOCCOC(=O)c1ccc(NC(=O)c2ccc(C(C)(C)C)cc2)cc1,0,3,0,69*
Cc1cccc(C)c1OCC(=O)N/N=C/c1cn(C)c2ccccc12,0,0,1,51*
Cc1cccc(C2CC(=O)Nc3cc4c(cc32)OCO4)c1 (centres undefined),0,8,-1,18
O=C(CCC(=O)Nc1ccc(F)cc1)N/N=C/c1ccc(Br)cc1,0,-1,3,-4
CCOC(=O)c1ccc(NC(=O)Nc2cccc(C)c2)cc1,0,0,-3,-45
CCOCCCNC1CCN(c2nc(C)c3cc(C)ccc3n2)CC1,0,-21,0,49*
COc1ccc(CN2CCN(C(=O)c3ccccc3)CC2)c(OC)c1OC,0,25,0,-6
COc1ccc(C2/C(=C(/O)c3ccc(Br)cc3)C(=O)C(=O)N2CCCn2ccnc2)cc1 (centres undefined),0,-2,1,-6
CN(c1ncnc2c1cnn2-c1ccccc1)C1CCCCC1,0,-2,1,93*
SMILES,FBW7 activator,MITF inh,GPR151 ag,TEAD-YAP inh
Cc1ccc(Nc2nc(-c3c(C)nc4ncccn34)cs2)c(C)c1,0,12,-1,52*
NC(=O)c1ccccc1Nc1cc(NC(=O)Cc2ccc3c(c2)OCO3)ncc1Cl,0,11,0,70*
COc1cc(/C=C2\SC(N)=NC2=O)ccc1OCC(=O)Nc1ccc(C)cc1,0,12,-1,34*
Cc1ccc(-c2cc(CC(C)C)nc(N)c2C#N)cc1,0,3,1,1
O=C(O)c1cc2c3c(c1)C1C=CCC1C(c1ccccc1)N3CC1CC=CC21 (centres undefined),0,56*,1,13
CCOC(=O)N1CCN(C(=O)N2c3ccccc3Sc3ccccc32)CC1,0,-2,1,56*
Cc1cc(C(=O)N2CCCC(C(=O)Nc3cccc(-c4ccc(F)cc4)c3)C2)n(C)n1 (centres undefined),0,17,2,45*
C=CC(C)ON1C(=O)c2ccccc2C1=O (centres undefined),0,1,1,1
CC(=O)c1ccc(Nc2ccc(-c3ccccc3F)nn2)cc1,0,2,0,57*
Cc1cc(O)ccc1N/C=C/C(=O)c1ccccc1,0,-5,-3,74*
Cc1cccc(OCC(=O)Nc2ccc(F)c([N+](=O)[O-])c2)c1,0,1,0,32*
CCc1ccc(-c2cn3ccc(C)cc3n2)cc1,1,5,-6,96*
COc1cccc(C(C[N+](=O)[O-])c2c[nH]c3ccccc23)c1 (centres undefined),0,-12,1,54*
CN(Cc1ccccc1)S(=O)(=O)c1cc(C(=O)Nc2ccc(F)c(F)c2)ccc1F,0,-6,4,44*
O=[N+]([O-])c1cc(C(F)(F)F)ccc1Sc1nnnn1-c1ccccc1,0,2,0,2
CNC(=O)c1ccccc1Nc1cc(NC(=O)Cc2ccsc2)ncc1C(F)(F)F,0,-9,0,77*
CCOc1ccc(N2C(=O)c3nccnc3C2=O)cc1,0,-3,0,-5
O=C1c2ccccc2-c2onc3c(N4CCCCCC4)cc(NCCO)c1c23,-1,30,1,37*
O=C(NNc1ncnc2c1cnn2-c1ccc(Cl)cc1)c1cccs1,0,-16,1,57*
O=C(/C=C/c1ccccc1)OCCN1CCOCC1,1,9,0,0
CCN(CC)c1ccc(/C=C/c2nc3ccccc3s2)cc1,-1,-10,-1,64*
Cc1ccc(C(=O)Nc2sc(C)c(C)c2C(=O)O)cc1,0,-4,-2,49*
Cc1cc(C)c(C(=O)/C=C/c2ccccc2F)c(=O)[nH]1,0,-20,0,66*
COc1ccccc1CNC(=O)c1ccc2cncc(-c3ccccc3)c2n1,0,11,0,65*
COc1ccc(C)cc1NC(=O)CCSCCC(=O)Nc1cc(C)ccc1OC,0,1,1,33*
SMILES,FBW7 activator,MITF inh,GPR151 ag,TEAD-YAP inh
Cc1nc2sccn2c1C(=O)N1CCCC1,0,-17,-1,-5
CCOc1cc2c(cc1OCC)C(c1nc(CC)[nH]c1C)NCC2 (centres undefined),0,-5,0,3
Cc1ccccc1NC(=O)CSC1=C(C#N)C(c2sccc2C)CC(=O)N1 (centres undefined),0,1,0,12
CC(=O)Nc1ccccc1OCC(=O)c1cc(C)n(CCc2ccc(F)cc2)c1C,0,14,2,61*
COc1ccc(CCNc2nc(NCCN3CCOCC3)nc3c2ncn3-c2ccsc2)cc1,0,8,0,5
Cc1cccn2c(CNCCSc3nccn3C)c(C(=O)N3CCCCC3)nc12,0,5,1,-5
CCOC(=O)C1=C(C)N=c2s/c(=C/c3ccc(N(CC)CC)o3)c(=O)n2C1c1ccccc1OC (centres undefined),0,7,0,11
O=C(N/N=C/c1ccc(O)c(O)c1O)c1ccccn1,-1,108*,-3,-42
Cc1cccc(CNC(=O)C2CC23CCN(C(=O)C2(C)CCCCC2)CC3)n1 (centres undefined),0,6,0,2
CN(C)c1ccc(CN(Cc2ccco2)C(=O)Cn2cnc3sc4c(c3c2=O)CCCC4)cc1,0,17,1,2
